This is a sample that favours compounds with a hit; in the whole collection about 2.8% have one here.
LDHA inh – blocks human lactate dehydrogenase A | hit rate 0.15% among 480,000 | activity change, % (values are at about 110 or 230 µM) | P00338 | purified LDHA, NADH/diaphorase-resazurin fluorescence; hits give low values; in the data active means activity change below about -30%; inconclusive means mostly about -25% to -30%;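 further: plate controls were DMSO wells for no effect and wells without enzyme for full effect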
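Enzyme activity of human lactate dehydrogenase 5 (2 nM; 0.06 mM NADH, 0.2 mM pyruvate, 5 min, RT) is measured via a resazurin/diaphorase fluorescence readout of residual NADH.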
PI4K2A block – PI4K2A (human) kinase inhibition. activity change, negative = inhibition, % at 76.9 µM. AID 1346378. purified PI4K2A, ADP-Glo luminescence, 1 h; hits give low values. hit rate 0.13% among 420,000; in the data active means activity change below about -50%; inconclusive means mostly about -30% to -49%;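 further: -100% = wells without enzyme as full effect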
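Compounds are screened against recombinant PI4K2A using PI as substrate and ATP, the latter dispensed at 300 microM. Reactions run one hour at ambient temperature before ADP-Glo detection; full inhibition defined by wells lacking enzyme.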
pAkt inh – Akt phosphorylation inhibition; Neuro2A IGF-stimulated pAkt S473 HTRF, 20 min; hits give low values; activity change, % for hits at 50 µM; hit rate 0.32% among 360,000; in the data active means activity change below about -80%; inconclusive means mostly about -51% to -80%; further: on the % scale 0 is the no-effect control and ±100 the full control effect
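Single-point screen (50 µM final compound) in Neuro2A cells stimulated 20 min with 6 nM IGF at 37 deg C. After lysis, Ser473-phosphorylated Akt read by HTRF (ex 330 nm, em 615/665 nm) as the 665/615 ratio.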
D3 ag – D3 dopamine receptor (human) agonism; D3R DiscoveRx beta-arrestin cells, luminescence, 90 min; max activation, %; hit rate 0.58% among 410,000; in the data active means max activation above about 30%; further: 0% is about no effect
Target sequence (P35462 whole entry, looked up): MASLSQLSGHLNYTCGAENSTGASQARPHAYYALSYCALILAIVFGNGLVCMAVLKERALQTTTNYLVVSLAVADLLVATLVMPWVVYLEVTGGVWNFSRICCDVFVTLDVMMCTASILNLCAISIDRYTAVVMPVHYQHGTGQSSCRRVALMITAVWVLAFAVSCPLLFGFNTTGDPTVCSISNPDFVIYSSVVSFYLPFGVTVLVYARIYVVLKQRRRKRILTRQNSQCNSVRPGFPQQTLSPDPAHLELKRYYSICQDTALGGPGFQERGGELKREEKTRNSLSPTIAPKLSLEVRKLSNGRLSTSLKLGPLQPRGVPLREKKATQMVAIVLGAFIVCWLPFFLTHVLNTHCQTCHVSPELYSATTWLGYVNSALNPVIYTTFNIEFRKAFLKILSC
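Agonist mode: compounds and dopamine controls were applied to plated cells for 90 min at 37 degrees C after an overnight attachment at 1500 cells/well. Luminescent read-out followed 30 - 60 minutes at room temperature with DiscoveRx detection reagent.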
D3 antag – antagonists of human D3 dopamine receptor | P35462 | D3R cells, DiscoveRx beta-arrestin luminescence, antagonist mode; hits give low values | max response, negative = inhibition, % | hit rate 2.5% among 360,000 | AID 652054; in the data active means max response below about -50%; inconclusive means no clear call, values can overlap the other calls; further: on the % scale 0 is the no-effect control and ±100 the full control effect
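Cells expressing the human receptor were seeded at 1500 cells/well, incubated overnight at 37 degrees C in 5% CO2, then exposed to library compounds with dopamine controls for 90 minutes at 37 degrees C before luminescent detection.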
RGS4 inhibitor – human RGS4 inhibition; P49798; Transcreener GDP fluorescence polarization, RGS4-accelerated GTP hydrolysis; Potency, µM (series often up to 114 µM), inactives show at the highest dose activity change, negative = inhibition, actives largely listed as inhibitors; hit rate 0.039% among 390,000; active means well fitted inhibition curve with a large enough effect; inconclusive means small, poorly fitted or top-dose-only effect; inactive means no such curve, though single readings can be large or run the other way; further: potency means the concentration at half of the fitted maximal effect; on the % scale 0 is the no-effect control and ±100 the full control effect; nearly all actives have a fitted effect of over 75% in size
Target sequence (P49798 whole entry, looked up): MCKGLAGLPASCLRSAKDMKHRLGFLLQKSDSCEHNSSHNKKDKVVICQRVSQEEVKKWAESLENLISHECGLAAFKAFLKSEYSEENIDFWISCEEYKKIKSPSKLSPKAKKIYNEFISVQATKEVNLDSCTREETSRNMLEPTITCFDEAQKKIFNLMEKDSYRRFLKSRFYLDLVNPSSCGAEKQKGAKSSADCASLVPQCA
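MLSMR compounds (23 nl, pin-transferred) preincubated 10 min at room temperature with a 500nM (2x) first reagent, then RGS4 at 900nM (2x) plus Transcreener GDP mix added; fluorescence polarization (620/688 nm) read before and after 90 min at 30 °C.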
* marks the source's active call; other numbers are inactive results; i = inactive; ? = inconclusive; / = no result given; [ ] = another dose, or the depositor's remark.

SMILES	LDHA inh	PI4K2A block	pAkt inh	D3 ag	D3 antag	RGS4 inhibitor
COc1cccc(-c2cnc3c(NC(C)=O)cc(-c4ccc(C(=O)NC5CC5)cc4)cn23)c1	2	-5	i	7	73	/
CCOC(=O)c1[nH]c(C)c(/C(O)=C2\C(=O)C(=O)N(CCN(C)C)C2c2cccc(F)c2)c1C (stereo not drawn)	4	/	/	/	/	/
CCN(CCO)Cc1csc2cc(C)ccc12	0	-1	i	-38	-6	7%
Cc1cc(C(F)(F)F)n(-c2nc(C(=O)O)cs2)n1	-6	-2	i	-9	3	6%
C=CCN1CCN(C(=O)c2cc3c(s2)CCC(CC)C3)CC1 (stereo not drawn)	-1	6	i	-32	-91*	16%
C=C(C)Cn1c(CCCNC(=O)CC)nc2ccccc21	1	4	/	4	18	-6%
CCCn1nnnc1SCC(=O)Nc1ccc(F)cc1	-1	11	i	-2	14	-6%
c1ccc2c(c1)Cn1c-2nc2ccccc21	-3	-53*	i	-1	7	39%
CCc1nnc(NC(=O)c2ccc(S(=O)(=O)N(CC)Cc3ccccc3)cc2)o1	2	-3	i	8	-99*	-9%[11.4 µM]
Cc1ccc(CNC(=O)c2ccc3noc(-c4ccccc4)c3c2)cc1	4	/	/	/	/	/
Cc1cc(N2CCN(c3ccccc3)CC2)n2nc(-c3ccccc3)nc2n1	0	/	/	/	/	/
NC(=O)NC(Cc1ccccc1)C(=O)N1CCN(S(=O)(=O)c2ccc(Cl)cc2)CC1 (stereo not drawn)	-3	0	i	-6	-68*	-12%
CC(C)=CCC12Oc3cc(O)ccc3C1(O)Oc1cc(O)c([C@H]3C=C(C)CC(c4ccc(O)cc4O)[C@H]3C(=O)c3ccc(O)cc3O)c(O)c1C2=O (stereo partly drawn)	1	-1	i	-44	-52*	-5%
Cc1ccc(-c2nc3ccccc3n2C)o1	0	?	i	4	-4	-43%
O=C1CS(=O)(=O)N(Cc2cccc(F)c2)c2ccc(Br)cc21	0	-4	i	-3	-11	-10%
COC(=O)c1c(C)[nH]c(C(=O)C(C)OC(=O)c2ccc(F)cc2)c1C (stereo not drawn)	0	/	/	/	/	/
O=C(NCCCN1CCN(c2ccccc2F)CC1)C1CCC(=O)N1C1CCCC1 (stereo not drawn)	-4	-2	i	1	-87*	8%
O=C(NN1CCOCC1)c1ccc(Cl)c([N+](=O)[O-])c1	-2	-4	i	0	-3	-8%
O=C(Nc1cccnc1)C1CCC1	-2	/	/	/	/	/
COc1cc(OC)cc(-n2nnnc2SCC(=O)NC2CCCC2)c1	-11	-7	-115%*	3	-71*	6%
COC(=O)c1cc(NCc2cc(Cl)c(OCC(N)=O)c(OC)c2)ccc1N1CCOCC1	7	/	/	/	/	/
NC(=O)CSc1nnc(CNC(=O)c2ccc(Cl)cc2)n1-c1ccccc1	3	/	/	/	/	/
COc1ccc(CC(=O)NCCN2CCOCC2)cc1	-5	4	i	-1	10	-10%
CCn1c(CSc2nc3ccccc3s2)nnc1SCC(=O)c1ccc2c(c1)OCCO2	-17	3	-108%*	-4	5	-11%
COc1cc([N+](=O)[O-])cc(/C=N/NC(=O)c2ccc(C)nc2)c1O	15	3	i	-11	?	-15%
SMILES	LDHA inh	PI4K2A block	pAkt inh	D3 ag	D3 antag	RGS4 inhibitor
O=C1C=CC(=O)N1	-11	1	i	-85	-83*	?
Cc1c(NS(=O)(=O)c2cccs2)cccc1-c1nc2cccnc2s1	-7	2	i	5	-4	12%
CCc1ccc(NC(=O)CSC2=C(C#N)C(c3ccco3)C3=C(CCCC3=O)N2)cc1 (stereo not drawn)	3	-21	i	2	-18	?
O=C(O)c1cc(Cl)cc(Cl)c1Br	12	/	/	/	/	/
COC(=O)Cc1ccc(OC2(C)CCN(Cc3ccccc3OC(F)F)C2)cc1 (stereo not drawn)	7	-1	i	-8	-59*	/
O=C(Cn1cnc2ccccc21)N/N=C/c1cccs1	-8	2	i	7	6	-13%
CCCNC(=O)c1c(-n2cnnn2)sc2c1CCC2	-10	/	/	/	/	/
COc1ccc(Oc2c(C)oc3cc(OCC(=O)O)ccc3c2=O)cc1	7	/	/	/	/	/
Cc1cc(NC(=O)c2ccccc2)n(-c2nc3ccccc3[nH]2)n1	-3	7	i	6	1	1%
Cc1c(NC(=O)c2ccc(C#N)cc2F)cccc1-c1nc2ccccc2o1	-11	/	/	/	/	/
N#Cc1cc2c(nc1SCc1cccc(Cl)c1)CCCCC2	-3	2	i	-2	-3	-4%
Cc1ccc(C(C[N+](=O)[O-])c2c(C)[nH]n(-c3ccccc3)c2=O)cc1 (stereo not drawn)	13	-26	i	-36	-63*	-94%
CCCCNCC#CCOc1cc(C)ccc1C(C)C	-11	7	i	0	-52*	11%
O=C(COC(=O)/C=C/C(=O)OCC(=O)NC12CC3CC(CC(C3)C1)C2)NC12CC3CC(CC(C3)C1)C2	-6	-1	i	-22	-59*	-23%
CCOc1ccc(CCNC(=O)c2cc(C)nc3c2c(C)nn3-c2cccc(F)c2)cc1	-6	-2	/	63*	/	6%
CCCCCCCCCC[N+](C)(C)CC/C=C1/c2ccccc2Sc2ccc(Cl)cc21	5	0	i	-2	-113*	11%
COc1ccc2c(c1)CC(C(=O)Nc1cc(Cl)ccc1C)CO2 (stereo not drawn)	-7	-3	/	68*	/	-30%
CC(=O)Nc1nc2ccccc2n1Cc1ccc(Cl)cc1	-12	1	i	4	14	-10%[11.4 µM]
CCOc1ccccc1-c1nc(-c2ccc(NC(=O)c3ccc(Br)o3)cc2)no1	2	4	i	57*	21	-3%
N#C/C(=C/c1ccccc1)C(=O)Nc1ccc(N2CCOCC2)cc1	13	/	/	/	/	/
CC(C)(C)OC(=O)[C@H](Cc1ccccc1)NC(=O)c1[nH]cnc1C(=O)Nc1cccc(Cl)c1	-2	-2	i	0	-54*	2%
Cc1oc2c(c1C(=O)c1ccc(Cl)cc1)C(=O)C(=O)c1ccccc1-2	42	-9	i	-14	?	-48%
CC(=O)C(=Cc1ccc(-c2ccccc2)cc1)C(=O)c1ccccc1	0	15	i	-10	-53*	/
Cc1cc(OCC(O)CN2CCN(c3cccc(Cl)c3)CC2)ccc1Cl (stereo not drawn)	-7	-6	/	-6	/	-2%
COc1ccccc1OCCCSc1nc(-c2ccc(C(C)(C)C)cc2)nc2cc(=O)[nH]n12	6	-5	/	31*	/	-12%
